Six compounds from PubChem BioAssay (NCATS) can be followed below.

“And” between values parts separate entries of the source, which are not always exact repeats. Equal entries are not always repeated. Results filed as inconclusive are left out. The source made the active and inactive calls. Unless noted, calls follow the shape of the dose curve; as a rule, active = well fitted curve in the direction sought with a large enough effect; inconclusive = small, poorly fitted or top-dose-only effect, or another doubt; inactive = no such curve, though single readings can be large; an effect the other way counts as inactive or inconclusive. Some results are limits rather than exact numbers.

Experiment [1] in a line: Cell Viability - Jurkat (AID 426;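 active = dose-dependent loss of cell ATP signal giving a full or clear fitted curve, ranked by lower potency value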; also: potency is read from the fitted curve at half-maximal effect). The settings on record: qHTS. In outline: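 Jurkat (clone E6-1, human T-cell leukemia) cells, 5000/well in complete medium, were exposed to compound for 40 hr at 37 °C. Viability was read as intracellular ATP by CellTiter-Glo luminescence; AC50 came from Hill fits of concentration-response data.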
Experiment [2] is described as follows: Cell Viability - Hek293 (AID 427;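 active = compounds whose dose-response curve shows a full or clear partial loss of cell viability, called from curve shape rather than a numeric limit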;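 also: potency is read from the fitted curve at half-maximal effect; cells exposed to compound for 40 hours at 37 °C before reading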). The settings on record: qHTS. Summed up:
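HEK293 cells in complete medium were exposed to compound for 40 hr at 37 °C, then cellular ATP was read by CellTiter-Glo luminescence. Data were normalized to DMSO (basal) and 100 uM tamoxifen (100% inhibition), and AC50 came from Hill fits.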

The nature of experiment [3]: Cell Viability - SH-SY5Y (AID 544).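 Also: 0% = DMSO alone and -100% = 100 µM tamoxifen; nearly all actives have a fitted effect of over 55% in size.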 The settings on record: SH-SY5Y neuroblastoma cell viability; viability change, negative = cytotoxic: at 92.2 µM (top of the series). In outline:
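Human neuroblastoma SH-SY5Y cells (1500/well) in complete medium were exposed to compounds for 40 hr at 37 °C; intracellular ATP was then quantified by CellTiter-Glo luminescence after 20 min at room temperature. AC50 came from Hill-equation concentration-response fits.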

A short description of experiment [4]: Cell Viability - Mesenchymal (AID 546).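 Also: cells exposed to compound for 40 hours before reading; 0% = DMSO only and -100% = 100 µM tamoxifen.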 Particulars: mesenchymal cells viability, qHTS; series mostly up to 91.7 µM. In outline:
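Normal human renal glomerulus-derived kidney mesenchymal cells, 1000 per well in complete medium, were treated with compounds for 40 hr at 37 °C. Viability was read as intracellular ATP by CellTiter-Glo luminescence; AC50 values came from Hill-equation fits of qHTS concentration-response data.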
On the technique in general: qHTS replaces the single test concentration by a dilution series.

For experiment [5], the target named is Cytochrome P450 3A4 (Homo sapiens) (UniProt P08684). Put plainly: qHTS Assay for Inhibitors and Substrates of Cytochrome P450 3A4 (AID 884). Also: % is scaled to controls: 0 for no effect and ±100 for the full control effect; nearly all actives have a fitted effect of over 50% in size. The settings on record: recombinant CYP3A4, Luciferin-PPXE luminescence; series mostly up to 57.1 µM. In outline: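 20 nM human CYP3A4 with 25 uM Luciferin-PPXE (at KM) in 200 mM KPO4, preincubated 10 min with compound; NADPH regeneration started a 60 min RT reaction. Luciferin detected by luminescence, normalized to 57 uM ketoconazole as full inhibition.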
Chain of Cytochrome P450 3A4 (Homo sapiens) (P08684 whole entry, looked up): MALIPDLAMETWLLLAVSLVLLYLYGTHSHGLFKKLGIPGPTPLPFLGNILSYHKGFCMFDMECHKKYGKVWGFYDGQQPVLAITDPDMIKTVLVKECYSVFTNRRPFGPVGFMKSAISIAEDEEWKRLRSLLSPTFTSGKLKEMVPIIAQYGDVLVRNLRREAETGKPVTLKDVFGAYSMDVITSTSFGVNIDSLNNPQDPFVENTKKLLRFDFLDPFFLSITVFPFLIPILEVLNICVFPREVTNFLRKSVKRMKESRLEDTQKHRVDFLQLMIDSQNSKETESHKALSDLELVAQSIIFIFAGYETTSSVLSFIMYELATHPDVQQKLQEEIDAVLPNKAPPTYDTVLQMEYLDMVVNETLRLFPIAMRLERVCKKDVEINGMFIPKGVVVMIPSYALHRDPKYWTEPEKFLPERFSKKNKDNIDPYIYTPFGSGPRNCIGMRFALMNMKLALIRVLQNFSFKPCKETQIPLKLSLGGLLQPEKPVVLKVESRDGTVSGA

Experiment [6] is described as follows: MultiTox-Fluor Cytotoxicity Assay - LYMP1-002 - Dead Cells (AID 960).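 Also: 0% = DMSO and 100% = tetraoctylammonium bromide; nearly all actives have a fitted effect of over 60% in size.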 Particulars: LYMP1-002 lymphoblastoid cells, dead-cell protease fluorescence; series mostly up to 46.1 µM. In outline:
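Human lymphoblastoid cells (LYMP1-002), 2500/well in complete medium, were exposed to compounds for 16 hr at 37 C. Dead-cell protease activity was read as bis-AAF-R110 fluorescence (Ex/Em 485/520), normalized to DMSO and 15 uM tetraoctylammonium bromide; AC50 from Hill fits.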

Experiment [7] in a line: Cell Viability - LYMP2-005 (AID 967).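 Also: plate controls were DMSO only for no effect and 92 µM tetraoctylammonium bromide control for full effect.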 Particulars: LYMP2-005 lymphoblastoid cell viability; series mostly up to 92.2 µM. In outline:
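LYMP2-005 human lymphoblastoid cells (2500/well) were treated with compounds for 24 h at 37 C. Intracellular ATP was then measured by CellTiter-Glo luminescence after 30 min at room temperature. AC50 values came from Hill-equation fits of qHTS concentration-response data.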

The nature of experiment [8]: Cell Viability - LYMP2-019 (AID 973).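 Also: 0% = DMSO alone and full effect = 92 µM tetraoctylammonium bromide; nearly all actives have a fitted effect of over 55% in size.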 Particulars: LYMP2-019 lymphoblastoid cell line viability; series mostly up to 92.2 µM. Summed up: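 Human lymphoblastoid cells were seeded at 2500 cells/well, preincubated 5 hr at 37 C, then exposed to compounds for 24 hr at 37 C in complete medium. Intracellular ATP was measured by CellTiter-Glo luminescence; AC50 from Hill fits.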

A short description of experiment [9]: Cell Viability - LYMP2-010 (AID 981). Also: % is scaled to controls: 0 for no effect and ±100 for the full control effect; nearly all actives have a fitted effect of over 55% in size. The settings on record: LYMP2-010 lymphoblastoid cell viability, qHTS; series mostly up to 92.2 µM. Summed up:
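Human lymphoblastoid LYMP2-010 cells (2500/well) were preincubated 5 hr at 37 C, then exposed to compounds for 24 hr at 37 C in complete medium. Intracellular ATP was measured by CellTiter-Glo luminescence after 30 min at room temperature; AC50 from Hill-fitted concentration-response.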

Experiment [10] can be described thus: Cell Viability - LYMP2-024 (AID 988).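 Also: plate controls were DMSO only for no effect and 92 µM tetraoctylammonium bromide for full effect; nearly all actives have a fitted effect of over 60% in size.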 The settings on record: LYMP2-024 lymphoblastoid cell viability; series mostly up to 92.2 µM. Summed up: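 Human lymphoblastoid cells (2500/well) in complete medium were preincubated 5 hr at 37 C, then exposed to compounds for 24 hr at 37 C. Intracellular ATP was read by CellTiter-Glo luminescence; AC50 from Hill-equation fits of concentration-response data.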

A short description of experiment [11]: Cell Viability - LYMP2-026 (AID 989). Also: % is scaled to controls: 0 for no effect and ±100 for the full control effect; nearly all actives have a fitted effect of over 50% in size. Particulars: LYMP2-026 lymphoblastoid cell viability, qHTS; series mostly up to 92.2 µM. In outline: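 Human lymphoblastoid cells (2500/well) in complete medium were preincubated 5 hr at 37 C, then exposed to compounds for 24 hr at 37 C. Cellular ATP was read by CellTiter-Glo luminescence; AC50 from Hill-equation fits of concentration-response data.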

A short description of experiment [12]: Cell Viability - LYMP1-002 - Assay at 40 hr (AID 994).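 Also: 0% = DMSO only and full inhibition = 92 µM tetraoctylammonium bromide; nearly all actives have a fitted effect of over 60% in size.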 Particulars: LYMP1-002 lymphoblastoid cell viability; series mostly up to 92.2 µM. In outline:
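Human lymphoblastoid cells, 2500/well in complete medium, were preincubated 5 hr at 37 C, then exposed to compounds for 40 hr at 37 C. Intracellular ATP was read by CellTiter-Glo luminescence after 30 min at room temperature; AC50 from Hill-equation fits.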

Experiment [13] deals with Peroxisome proliferator-activated receptor gamma (Homo sapiens) (UniProt P37231). As to the kind of experiment: qHTS assay for small molecule agonists of peroxisome proliferator-activated receptor gamma signaling (AID 588536; active = well fitted curve in the direction sought with a large enough effect in the signal ratio, with a control signal flat, not every such curve was filed as active; the % refers to the signal ratio;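 also: 0% = DMSO basal wells and 100% = rosiglitazone at 2 µM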). Particulars: HEK293 PPARg-UAS-bla, beta-lactamase ratio, 16 h, percent of rosiglitazone response, DMSO as zero; series mostly up to 76.7 µM. Summed up: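 GeneBLAzer PPAR-gamma-UAS-bla HEK293 cells in 1% charcoal/dextran-treated FBS medium were treated 16 h at 37 C with compounds. Beta-lactamase activity was read by CCF4 ratio (460/530 nm). Response was normalized to 2 uM rosiglitazone (100%) and DMSO, then Hill-fitted for EC50 and efficacy.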
Chain of Peroxisome proliferator-activated receptor gamma (Homo sapiens) (P37231 whole entry, looked up): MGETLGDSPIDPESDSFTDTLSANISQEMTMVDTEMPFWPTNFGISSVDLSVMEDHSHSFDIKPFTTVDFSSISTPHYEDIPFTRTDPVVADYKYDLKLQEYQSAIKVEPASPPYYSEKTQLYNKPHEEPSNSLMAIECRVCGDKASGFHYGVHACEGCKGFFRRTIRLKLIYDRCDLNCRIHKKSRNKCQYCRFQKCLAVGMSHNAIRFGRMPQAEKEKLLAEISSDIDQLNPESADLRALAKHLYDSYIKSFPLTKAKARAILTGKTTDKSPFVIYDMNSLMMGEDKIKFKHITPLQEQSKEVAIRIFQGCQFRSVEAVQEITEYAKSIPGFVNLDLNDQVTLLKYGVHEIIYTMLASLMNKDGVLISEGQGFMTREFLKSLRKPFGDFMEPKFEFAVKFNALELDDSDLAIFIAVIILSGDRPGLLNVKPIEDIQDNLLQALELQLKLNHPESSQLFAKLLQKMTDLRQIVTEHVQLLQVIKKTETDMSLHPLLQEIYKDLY

Experiment [14] is described as follows: qHTS assay for small molecule agonists of retinoid X receptor alpha signaling (AID 588544; calls by dose curve). The settings on record: HEK293T RXRa-UAS-bla, beta-lactamase reporter, 18 h; 530 nm emission.
The target of experiment [15] is Retinoic acid receptor RXR-alpha (Homo sapiens) (UniProt P19793). The description is as above. Particulars: HEK293T RXRa-UAS-bla, beta-lactamase reporter, 18 h; series mostly up to 76.7 µM.
Chain of Retinoic acid receptor RXR-alpha (Homo sapiens) (P19793 whole entry, looked up): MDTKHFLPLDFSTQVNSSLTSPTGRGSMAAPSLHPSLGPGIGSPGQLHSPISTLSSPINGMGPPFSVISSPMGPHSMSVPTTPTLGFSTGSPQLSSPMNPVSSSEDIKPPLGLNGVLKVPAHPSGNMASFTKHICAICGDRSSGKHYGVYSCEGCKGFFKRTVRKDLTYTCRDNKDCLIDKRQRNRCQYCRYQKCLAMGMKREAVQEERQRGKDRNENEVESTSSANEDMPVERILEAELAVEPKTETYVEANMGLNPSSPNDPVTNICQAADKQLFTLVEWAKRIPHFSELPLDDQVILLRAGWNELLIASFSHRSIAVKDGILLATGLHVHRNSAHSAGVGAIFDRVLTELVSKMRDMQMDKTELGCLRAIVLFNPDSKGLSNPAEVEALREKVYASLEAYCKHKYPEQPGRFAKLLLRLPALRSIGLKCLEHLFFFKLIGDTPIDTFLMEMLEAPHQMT
The target in experiment [16] is Thyroid hormone receptor beta (Homo sapiens) (UniProt P10828). As to the kind of experiment: qHTS assay for small molecule agonists of thyroid hormone receptor beta signaling (AID 588545; calls by dose curve;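 also: 0% = DMSO only and 100% = 10 nM T3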). Particulars: TR-UAS-bla GripTite HEK 293, beta-lactamase ratio, agonist mode, 18 h; series mostly up to 76.7 µM. In outline: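 TR-UAS-bla GripTite HEK 293 cells (2500/well, medium with 2% charcoal/dextran FBS) were treated in agonist mode for 18 h at 37 C, titrated. Beta-lactamase was read by CCF4 ratio after 2 h; normalized to 10 nM T3 (100%) and DMSO, Hill-fitted for EC50 and efficacy.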
Chain of Thyroid hormone receptor beta (Homo sapiens) (P10828 whole entry, looked up): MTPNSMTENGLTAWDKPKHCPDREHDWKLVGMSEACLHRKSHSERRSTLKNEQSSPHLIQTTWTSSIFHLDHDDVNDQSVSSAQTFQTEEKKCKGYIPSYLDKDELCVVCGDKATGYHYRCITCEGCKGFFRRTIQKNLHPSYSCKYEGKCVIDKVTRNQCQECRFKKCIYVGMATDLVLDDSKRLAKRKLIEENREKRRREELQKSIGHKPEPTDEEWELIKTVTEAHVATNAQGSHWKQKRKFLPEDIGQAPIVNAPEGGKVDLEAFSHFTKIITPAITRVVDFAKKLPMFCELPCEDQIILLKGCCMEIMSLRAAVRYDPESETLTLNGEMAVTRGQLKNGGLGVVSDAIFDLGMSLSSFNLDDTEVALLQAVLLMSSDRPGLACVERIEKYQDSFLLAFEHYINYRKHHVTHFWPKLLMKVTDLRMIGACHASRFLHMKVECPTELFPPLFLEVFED

A short description of experiment [17]: qHTS assay for small molecule antagonists of retinoid X receptor alpha signaling (AID 588546).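 Also: cells stimulated with 9-cis-retinoic acid as agonist; % is scaled to controls: 0 for no effect and ±100 for the full control effect.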 Particulars: HEK293T RXRa-UAS-bla, beta-lactamase ratio, antagonist mode; measured here: W530 green channel, cytotoxicity proxy. Summed up:
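Beta-lactamase reporter inhibition, read as CCF4 fluorescence ratio (ex 405, em 460/530 nm) after 2 h at RT. HEK293T UAS-bla cells, 2500/well, were stimulated with 9-cis-RA at 500 or 100 nM final alongside test compound for 18 h at 37 C.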

The target in experiment [18] is Tumor necrosis factor (Homo sapiens) (UniProt P01375). Put plainly: qHTS assay to identify small molecules that stimulate Tumor Necrosis Factor-alpha (TNF-alpha) secretion (AID 651757; active = well fitted curve in the direction sought with a large enough effect in the signal ratio; the % refers to the signal ratio; also: 0% is about no effect). Particulars: Human cells, HTRF 665/615 ratio; series mostly up to 92.2 µM. In outline: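 THP-1 cells were exposed to compounds for 17 hrs at 37 C, after which secreted TNF-alpha was measured by homogeneous HTRF (TR-FRET) using cryptate- and XL665-labeled anti-TNF-alpha antibodies, read after 3 hr at room temperature.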
Chain of Tumor necrosis factor (Homo sapiens) (P01375 whole entry, looked up): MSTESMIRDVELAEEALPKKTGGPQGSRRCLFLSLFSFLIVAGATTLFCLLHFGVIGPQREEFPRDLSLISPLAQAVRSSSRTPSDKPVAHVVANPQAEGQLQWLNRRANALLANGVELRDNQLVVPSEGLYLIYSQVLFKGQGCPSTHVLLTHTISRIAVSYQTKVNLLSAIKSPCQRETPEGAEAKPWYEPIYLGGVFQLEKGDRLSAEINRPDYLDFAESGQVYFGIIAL

A short description of experiment [19]: qHTS assay for small molecule antagonists of the retinoid-related orphan receptor gamma (ROR-gamma) signaling pathway - cell viability counter screen (AID 720652; active = well fitted curve in the direction sought with a large enough effect in the repeat runs; an effect the other way counts as inactive or inconclusive;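 also: CHO reporter cells with doxycycline-induced ROR-gamma expression; compound exposure lasted 16 hr before ATP read; % is scaled to controls: 0 for no effect and ±100 for the full control effect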). Particulars: RORgamma reporter cell line viability counter screen; series mostly up to 92.2 µM. Summed up: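 Counter screen in CHO cells carrying TET-inducible ROR-gamma and an ROR response element-luciferase reporter; cells plated 5 hr, compound pinned, doxycycline added, then 16 hr at 37 C. Viability read as intracellular ATP by CellTiter-Glo luminescence.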

Experiment [20] concerns the target Nuclear receptor subfamily 1 group I member 2 (Rattus norvegicus) (UniProt Q9R1A7). Put plainly: qHTS assay for small molecule activators of the rat pregnane X receptor (rPXR) signaling pathway (AID 651751; call rule not given here; also: 0% is about no effect). The settings on record: rPXR reporter cells, luciferase (One-Glo), 24 h.

Chain of Nuclear receptor subfamily 1 group I member 2 (Rattus norvegicus) (Q9R1A7 whole entry, looked up): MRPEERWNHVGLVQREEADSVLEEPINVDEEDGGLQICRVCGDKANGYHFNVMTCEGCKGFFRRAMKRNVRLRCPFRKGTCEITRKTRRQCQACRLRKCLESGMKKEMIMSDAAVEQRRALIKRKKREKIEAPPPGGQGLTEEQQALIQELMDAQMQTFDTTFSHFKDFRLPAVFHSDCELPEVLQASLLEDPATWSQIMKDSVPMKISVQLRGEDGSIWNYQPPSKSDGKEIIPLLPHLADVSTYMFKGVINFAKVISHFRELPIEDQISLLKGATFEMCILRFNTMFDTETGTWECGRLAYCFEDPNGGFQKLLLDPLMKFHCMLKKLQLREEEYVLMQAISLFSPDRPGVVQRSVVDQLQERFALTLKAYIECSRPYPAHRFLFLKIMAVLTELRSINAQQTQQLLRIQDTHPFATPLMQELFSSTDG

Consider `CC1CC(=O)O1` (centres undefined), for which the Potency in experiment [1] and in experiment [2] was > 92 µM (inactive) each time. For the same compound, the Potency entry in experiment [3], in [4], in experiment [5], in experiment [6], in experiment [7] and in experiment [8] was “inactive” throughout. In addition, the Potency entry in experiment [9], in experiment [10], in [11], in [12], in experiment [16] and in experiment [19] was “inactive” throughout. The result in [13], in experiment [15] and in experiment [18] was inactive. Further, the max response in experiment [14] is -12.1%; in [17] it was -1.73%; in [20], 0.366% (inactive).

With `C=CC#N`, the Potency in experiment [1] and in experiment [2] was > 92 µM (inactive) each time. Besides, the Potency entry in [3], in experiment [4], in experiment [5], in experiment [6], in experiment [7] and in experiment [8] was “inactive” in each case. Besides, the Potency entry in experiment [9], in [10], in experiment [11], in experiment [12], in experiment [16] and in experiment [19] was “inactive” each time. In addition, the outcome in [13], in [15] and in experiment [18] was inactive. For the same compound, the max response in experiment [14] was 6.79%; in [17], -3.06%; in experiment [20] it was -2.96% (inactive).

For the compound `Nc1ccc(Oc2ccc(N)cc2)cc1`, the Potency in experiment [1] and in experiment [2] was > 92 µM (inactive) each time. Further, the Potency result in experiment [3], in [4], in experiment [6], in [7], in experiment [8] and in experiment [9] was “inactive” throughout. Further, the Potency entry in [10], in experiment [11], in experiment [12] and in experiment [19] was “inactive” in each case. The result in experiment [13] and in experiment [15] was inactive. In addition, the max response in [14] was 6.59% and -0.644%; in experiment [17], -3.97% and -1.47%; in [20] it was 6.46% (inactive) and 5.6% (inactive).

For `NNC(N)=S`, the Potency in experiment [1] and in experiment [2] was > 92 µM (inactive) each time. Further, the Potency entry in experiment [3], in experiment [4], in experiment [5], in experiment [6], in [7] and in experiment [8] was “inactive” in each case. For the same compound, the Potency entry in experiment [9], in experiment [10], in experiment [11], in [12], in experiment [16] and in [19] was “inactive” each time. Besides, the outcome in experiment [13] and in experiment [18] was inactive. Further, the max response in [17] was 6.4%; in experiment [20], 0.379% (inactive).

Consider `CN(C)C(=O)Nc1ccc(Cl)cc1`, for which the Potency in [1] and in experiment [2] was > 92 µM (inactive) throughout. For the same compound, the Potency result in [3], in experiment [4], in experiment [5], in [6], in experiment [7] and in experiment [8] was “inactive” in each case. Moreover, the Potency entry in experiment [9], in experiment [10], in experiment [11], in [12], in experiment [16] and in experiment [19] was “inactive” each time. The outcome in experiment [13], in experiment [15] and in experiment [18] was inactive. In addition, the max response in experiment [14] was -9.88% and -12.4%; in [17], -7.13% and -6.88%; in experiment [20], 6.29% (inactive) and 10.4% (inactive).

Regarding `OCCCCO`, the Potency in experiment [1] and in experiment [2] was > 92 µM (inactive) throughout. Further, the Potency result in [3], in experiment [4], in experiment [5], in experiment [6], in experiment [7] and in experiment [8] was “inactive” in each case. The Potency entry in [9], in experiment [10], in [11], in [12], in [16] and in experiment [19] was “inactive” each time. For the same compound, the outcome in experiment [13], in experiment [15] and in experiment [18] was inactive. The max response in experiment [14] was 1.71%; in experiment [17] it was -5.28%.
